Hits are enriched below; roughly 3.5% of the tested compounds scored in any of these assays.
FBPA Giardia inh – inhibitors of Giardia lamblia fructose-1,6-bisphosphate aldolase. A8B2U2. purified Giardia FBPA. Potency, µM (doses to about 59.6 µM), hits mostly inhibitors. 0.71% of 290,000 active; note: nearly all actives have a fitted effect of over 55% in size
Target sequence (A8B2U2 whole entry, looked up): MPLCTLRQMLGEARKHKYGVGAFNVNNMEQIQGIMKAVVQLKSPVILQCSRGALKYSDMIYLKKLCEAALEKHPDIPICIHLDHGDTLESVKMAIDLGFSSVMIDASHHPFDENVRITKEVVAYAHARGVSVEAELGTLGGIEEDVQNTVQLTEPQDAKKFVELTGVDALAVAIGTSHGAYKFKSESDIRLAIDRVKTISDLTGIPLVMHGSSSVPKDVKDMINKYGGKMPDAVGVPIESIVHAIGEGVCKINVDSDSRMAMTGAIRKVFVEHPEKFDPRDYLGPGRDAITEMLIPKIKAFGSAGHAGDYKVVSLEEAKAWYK
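40 nM FBPA preincubated 10 min at RT with compound (up to 57.5 uM final), then substrate plus GAPDH/TPI/NAD/arsenate coupling and diaphorase/resazurin added. Fluorescence read after 20 min at RT, 525/598 nm.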
NS1 inh – blocks influenza NS1 protein function | Potency, µM (highest dose often 46.1 µM) | 0.4% of 270,000 active; calls by dose curve; note: actives are rising curves; nearly all actives have a fitted effect of over 50% in size
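S. cerevisiae expressing influenza A NS1, grown in glucose, washed, then diluted 1:100 into pH 6.0 -URA galactose medium with 23 nl compound. Growth recovery read as OD600; NS1-free strain serves as control.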
LmPK inh – inhibitors of Leishmania mexicana pyruvate kinase; Q27686; purified LmPK, Kinase-Glo ATP luminescence, 1 h; Potency, µM (doses to about 57.5 µM), hits mostly inhibitors; 0.37% of 290,000 active; AID 1721
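qHTS format; LmPK 0.1 nM; substrates PEP 0.5 mM and ADP 0.1 mM. One-hour room-temperature incubation, then coupled luciferase luminescence; 0.5 nM enzyme wells mark activation.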
TbPYK inhibitor – T. brucei pyruvate kinase inhibition; Q57TT1; TbPYK enzyme, Kinase-Glo Plus ATP luminescence, 45 min; Potency, µM (doses to about 76.8 µM), actives largely listed as inhibitors; 0.12% of 410,000 active; AID 624173; note: nearly all actives have a fitted effect of over 50% in size
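ADP (130 uM final) triggers the TbPYK reaction after compound addition; incubation is 45 min at room temperature. Kinase-Glo Plus is then added and luminescence imaged. Normalized data are fitted to concentration-effect curves.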
RE007 growth inh – less growth of the S. pombe RE007 Vpr strain; 0.21% of 360,000 active; S. pombe RE007 Vpr strain, BacTiter-Glo ATP luminescence, 24 h; Potency, µM (doses to about 92.2 µM), usual class: inhibitors; AID 651644; active = well fitted falling curve with a large enough effect; inconclusive = small, poorly fitted or top-dose-only effect; inactive = no such curve, though single readings can be large or run the other way; note: nearly all actives have a fitted effect of over 50% in size
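Fission yeast RE007 carrying one integrated HIV-1 vpr copy, seeded at OD 0.01 in PMG+AL medium with 23 nL pinned compound. Grown 24 h at 30 degrees; viability read by BacTiter-Glo luminescence after 5 min.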
Sm TGR inh – S. mansoni TGR enzyme inhibition | Q962Y6 | purified TGR, DTNB reduction, TNB absorbance 405 nm | Potency, µM (top dose mostly 114 µM), hits mostly inhibitors | 3% of 360,000 active; note: nearly all actives have a fitted effect of over 60% in size
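TGR 20 nM + NADPH 100 uM (dispensed conc.), cpd preinc 15 min RT; start with NADPH (500 uM addition) then DTNB (15 mM addition). Kinetic TNB absorbance, 405 nm filter. Four-parameter Hill fit across titration.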
A number is an active result; - = inactive; ? = inconclusive; . = not tested or not shown; [ ] = remark or other dose. Unless noted, calls come from the whole dose curve; as a rule, active = well fitted curve in the direction sought with a large enough effect; inconclusive = small, poorly fitted or top-dose-only effect, or another doubt; inactive = no such curve, though single readings can be large; an effect the other way counts as inactive or inconclusive.

SMILES | FBPA Giardia inh | NS1 inh | LmPK inh | TbPYK inhibitor | RE007 growth inh | Sm TGR inh
O=C(CSc1ccccn1)Nc1nonc1[N+](=O)[O-] | . | - | - | - | ? | 7.1µM
COc1ccc(C2=CC(c3sccc3C)n3nnnc3N2)cc1 (stereo not given) | - | - | - | - | - | 35.5µM
Cc1ccc2c(c1)c(=O)c1ccccc1n2CCCC(=O)Nc1c(F)cccc1F | . | . | . | - | . | -
CN1CCN(C(c2ccc(Br)cc2)c2cc(Cl)c3cccnc3c2O)CC1 (stereo not given) | - | - | - | - | - | 0.63µM
COC(=O)CN1C(=O)CSc2ccc(S(=O)(=O)Nc3cccc(Cl)c3C)cc21 | . | . | . | - | . | -
CC1=C(C(=O)N2CCOCC2)C(c2ccsc2)C2=C(CCCC2=O)N1 (stereo not given) | ? | - | - | - | - | 45µM
CCSc1nnc2ccc(-c3ccc(C)cc3)nn12 | - | - | - | - | - | -
COc1cccc(NC(=O)Cn2c(=O)n(Cc3ccco3)c(=O)c3cc(OC)c(OC)cc32)c1 | . | . | . | - | . | -
COc1ccc(C(=O)N/C(=C\c2ccco2)C(=O)OCc2ccco2)cc1 | - | - | - | - | - | 28.2µM
Fc1cccc(-c2n[nH]c(=S)n2-c2ccccc2)c1 | - | - | ? | ? | - | -
S=C(NCc1ccncc1)Nc1ccc(Br)cc1Cl | . | - | - | - | - | 35µM
CCCCNC(=O)N(O)C1N(/N=C/c2ccco2)C(=S)SC1(C)C (stereo not given) | . | . | . | - | - | 28µM
CCNC(=S)Nc1ccc(Cl)cc1Cl | - | - | - | - | - | 44.7µM
Cc1ccc(S(=O)(=O)Cc2nc(-c3ccc(C(=O)NCCCOC(C)C)cc3)oc2C)cc1 | . | . | . | - | . | -
CCN1/C(=C/C=C/c2oc3ccc(-c4ccccc4)cc3[n+]2CC)Oc2ccc(-c3ccccc3)cc21 | - | - | - | - | ? | 39.8µM
CCn1c(=O)c2c(nc3n2CCN3c2ccc(OC)cc2)n(C)c1=O | . | . | . | - | . | -
O=C(O)c1ccc2c(c1)C(=O)N([C@@H](Cc1ccc(O)cc1)C(=O)O)C2=O | - | . | . | . | . | -
COc1ccccc1N1C(=O)NC(=O)/C(=C/c2ccc3c(c2)Cc2ccccc2-3)C1=O | - | - | - | - | - | 32µM
CC(/C=N/n1c(-c2ccccc2)n[nH]c1=S)=C\c1ccco1 | - | - | - | ? | - | ?
CCOC(=O)c1c(-c2ccc(C)o2)csc1NC(=O)CSc1nnc(C)s1 | - | - | - | - | - | ?
COc1ccc(Nc2cc(C(=O)NCCCN3CCN(c4ccccc4F)CC3)c3ccccc3n2)c(OC)c1 | . | . | . | - | . | -
Cc1nnsc1C(=O)NNc1ccc(C(C)C)cc1 | - | - | - | - | - | ?
O=C(c1cccc(F)c1)n1nnc2ccccc21 | - | - | - | - | - | 35µM
CCOC(=O)N1CCC(NC(=O)c2c(C)nn(-c3ccc(C)cc3)c2-n2cccc2)CC1 | . | . | . | - | . | -
COc1cccc(NC(=O)Cn2c(=O)n(Cc3nc(-c4ccccc4)no3)c(=O)c3ccccc32)c1 | . | . | . | - | . | -
SMILES | FBPA Giardia inh | NS1 inh | LmPK inh | TbPYK inhibitor | RE007 growth inh | Sm TGR inh
COCC(=O)N(Cc1cc2ccc(C)cc2[nH]c1=O)c1ccccc1C | - | - | - | - | - | -
O=C(c1cc(COc2ccc(F)cc2F)on1)N1CCN(C(=O)c2ccco2)CC1 | . | - | - | - | - | 25.1µM
O=C(O)/C=C\C(=O)Nc1ccccc1C#Cc1ccc(Br)cc1 | - | - | - | - | 45µM | 45µM
COc1ccccc1/C=C/C(=O)NCC(=O)N/N=C/c1ccc2c(c1)OCO2 | - | . | - | - | - | -
COC(=O)c1sccc1NC(=O)c1cccc(OC)c1 | - | - | - | - | - | -
COc1ccc(C(=O)/C=C/c2cc(OC)c(O)c(OC)c2)c(F)c1 | ? | - | - | - | - | 50µM
Cc1ccc(-c2nn(-c3ccccc3)cc2C(N)=O)o1 | - | - | - | - | - | 20µM
Cc1ccc(/C=C2\C(=O)NC(=S)N(c3cccc(F)c3)C2=O)o1 | - | ? | - | ? | - | 0.71µM
COC(=O)CSc1[nH]c2ccc(Br)cc2c1[N+](=O)[O-] | - | . | - | - | - | 2.51µM
Cc1cc(C)c(-c2n[nH]c3c2C(c2ccccc2F)N(Cc2ccco2)C3=O)c(O)c1 (stereo not given) | . | . | . | - | . | -
CN(C[C@H](Cc1ccccc1)N(C[C@H](Cc1cccc2ccccc12)N(CCc1ccccc1)N=O)N=O)N=O | - | ? | - | - | - | 35µM
Cc1ccc(OCCn2c(-c3ccc(Cl)cc3)nc3ccccc3c2=O)c(C)c1 | . | . | . | - | . | -
COC(=O)CCCC1=CC2=C(c3ccccc3)C(=O)C(C)(OC(=O)C3CCCC3)C(=O)C2=CN1Cc1ccc(OC)cc1 (stereo not given) | ? | - | -[11.5 µM] | - | - | 22µM
O=C(Cn1ncc2c3ccccc3n(Cc3cccc(Cl)c3)c2c1=O)NCc1cccs1 | . | . | . | - | . | -
CCC(=O)Nc1ccc(N2CCN(C(=O)c3ccco3)CC2)c(Cl)c1 | - | - | - | - | - | -
Cc1ccc(-c2cc(C(F)F)n3ncc(C(=O)N4CCCc5ccccc54)c3n2)cc1 | - | - | - | - | - | -
Cc1ccc(CNC(=O)CCC2CCCN(Cc3ccc4cccc(F)c4n3)C2)o1 (stereo not given) | - | - | - | - | - | 40µM
Cc1cccc(NC(=S)NNC(=O)COc2ccc(Cl)cc2Cl)c1 | ? | - | - | - | - | -
CCN1Cc2c(/C=C/c3ccccc3)nc3ccc(OC)cc3c2N(c2cccc(Cl)c2)C1 | - | - | - | - | . | 39.8µM
Cc1nc2ccc3nc(NC(=O)c4ccc5c(c4)OCCO5)sc3c2s1 | - | - | - | - | - | -
Cc1ccc(CNC(=O)CCS(=O)(=O)c2cc(Br)cc3c2N(C(=O)C2CC2)CC3)o1 | - | - | - | - | - | 28µM
COc1ccc(/C=C\C(=O)NC2CC(=O)N(c3ccc(F)cc3)C2)cc1OC (stereo not given) | . | . | . | - | . | ?
O=[N+]([O-])c1cnc2nc(-c3ccncc3)nn2c1O | - | . | 13µM | - | ? | -
O=C(c1cc(-c2ccncc2)nc2ccccc12)N1CCN(c2ccccn2)CC1 | - | - | - | - | - | -
COc1ccc(C(=O)NC(=S)N2CCOCC2)cc1[N+](=O)[O-] | . | - | - | ? | - | -
O=C(CSc1cccc[n+]1[O-])c1ccccc1Br | - | . | - | - | 22.4µM | -
O=C(CSc1ccccn1)Nc1ccc(NC(=O)CSc2ccccn2)cc1 | - | - | - | - | ? | .
